# Reference: PubChem BioAssay
# Active and inactive are the calls of the source.
# Assays:
# [1] = small molecules captured by biotinylated probe aFSTL3 – biochemical, small-molecule microarray, fluorescence 635/667, stem cell growth factor project, primary screen (AID 1064); details: higher = more signal;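 also: measures binding of the biotinylated anti-FSTL3 antibody to printed compounds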
# [2] = binders from COS7 lysate, DM2A8 probe, primary screen, torsin A project, cell lysate, small-molecule microarray, fluorescence 635/667 (AID 1065); details: higher = more signal, COS7 lysate expressing mutant human TOR1A
# [3] = small molecules captured by biotinylated probe aFGF2 – biochemical, small-molecule microarray, fluorescence 635/667, stem cell growth factor project, primary screen (AID 1067); details: higher = more signal;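 also: measures binding of biotinylated aFGF2 protein to printed compounds on slides; z-score merges feature fluorescence and signal-to-noise across triplicate slides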
# [4] = small molecules captured by biotinylated probe aFGF10 – biochemical, small-molecule microarray, fluorescence 635/667, stem cell growth factor project, primary screen (AID 1071); details: higher = more signal;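 also: score merges 667 nm spot intensity and signal to noise from triplicate slides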
# [5] = target: Neurogenic locus notch homolog protein 2 (Homo sapiens) (UniProt Q04721); assay: small molecules binding Notch2 protein – biochemical, small-molecule microarray, 635 nm fluorescence, stem cell growth factors, primary screen (AID 1073); details: higher = more signal
# [6] = target: Pro-neuregulin-1, membrane-bound isoform (Homo sapiens) (UniProt Q02297); assay: small molecules binding neuregulin-1 protein – biochemical, small-molecule microarray, fluorescence 635/667, psychiatric disease protein project, primary screen (AID 1075); details: NRG1 binding, 635 nm fluorescence, higher = more signal;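 also: score combines 667 nm spot fluorescence with signal to noise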
# [7] = system: Neuregulin-1 EGF-like domain; assay: small molecules binding NRG1 EGF domain – biochemical, small-molecule microarray, 635 nm fluorescence, primary screen (AID 1081); details: higher = more signal;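 also: binding of the protein to compounds printed on small-molecule microarray slides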
# [8] = FRG1 expression reporter modulators in myotubes – cell-based, C2C12 myotubes, firefly/Renilla luciferase, luminescence, FRG1 inhibition for FSHD, primary screen (AID 1084); details: FRG1 promoter luciferase, higher = more signal, called active from +8 up or from −8 down
# [9] = small molecules captured by biotinylated probe aFST – biochemical, small-molecule microarray, fluorescence 635/667, stem cell growth factor project, primary screen (AID 1086); details: higher = more signal;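 also: score merges 667 nm fluorescence with signal-to-noise of each printed compound spot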
# [10] = binders of probe aHhip on microarray, primary screen, stem cell growth factor project, biochemical, small-molecule microarray, fluorescence 635/667 (AID 1087); details: higher = more signal;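 also: score merges spot fluorescence at 667nm with spot signal to noise ratio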
# [11] = system: PRMT1 (protein arginine N-methyltransferase 1); assay: small molecules binding arginine methyltransferase PRMT1 – biochemical, small-molecule microarray, 635 nm fluorescence, primary screen (AID 1088); details: higher = more signal;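 also: binding of Prmt1 protein to compounds spotted on small-molecule microarray slides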
# [12] = growth effects on S. cerevisiae YJM789 – YJM789 clinical isolate, OD600, 24 h, basal, primary screen (AID 1089); details: higher = more signal, called active from +8 up or from −8 down;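 also: growth of clinical yeast isolate S. cerevisiae YJM 789 seeded 1000 cells per well; test concentration not given here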
# [13] = S. pombe growth modifiers, basal conditions – strain 972, OD600, 24 h, no modulator, primary screen (AID 1090);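 also: basal condition with compound alone and no growth modifier present; test concentration not given here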; details: S. pombe 972 growth, higher = more signal, called active from +8 up or from −8 down
# [14] = budding yeast growth modifiers under rapamycin – strain BY4716, OD600, 96 h, primary screen (AID 1091); also: test concentration not given here; details: S. cerevisiae BY4716 + rapamycin, higher = more signal, called active from +8 up or from −8 down
# [15] = target: Torsin-1A-interacting protein 2 (Homo sapiens) (UniProt Q8NFQ8); assay: small molecules binding lysate-expressed LULL1 – cell lysate, human LULL1 lysate, 635/667 nm fluorescence, primary screen (AID 1092); details: small-molecule microarray, hLULL1 lysate binding, 635 nm fluorescence; higher = more signal;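 also: probe is lysate of COS7 cells overexpressing human LULL1; score merges per-feature 667 nm fluorescence with signal-to-noise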
# [16] = optical density change of DRC41 E. coli – strain DRC41, OD650, 24 h, E. coli filamentation project, primary screen (AID 1093);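 also: MC1000 strain lacking acrAB efflux and sulA so SOS filamentation is blocked; test concentration not given here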; details: E. coli DRC41 growth, higher = more signal, called active from +8 up or from −8 down
# [17] = probe aLefty2 binding to arrayed compounds – biochemical, biotinylated probe, 635/667 nm fluorescence, primary screen (AID 1094); details: small-molecule microarray, higher = more signal;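 also: score merges spot fluorescence near 667 nm with spot signal-to-noise ratio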
# [18] = system: Noggin (protein binding on small-molecule microarray); assay: small molecules binding Noggin protein – biochemical, 635/667 nm fluorescence, primary screen (AID 1095); details: 635 nm fluorescence, higher = more signal;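 also: score merges 667 nm feature fluorescence with signal to noise over triplicate slides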
# [19] = target: Neurogenic locus notch homolog protein 3 (Homo sapiens) (UniProt Q9UM47); assay: small molecules binding NOTCH3 protein – biochemical, 635/667 nm fluorescence, primary screen (AID 1096); details: small-molecule microarray, 635 nm fluorescence, higher = more signal
# [20] = probe aEGFR binding to arrayed compounds – biochemical, biotinylated probe, 635/667 nm fluorescence, primary screen (AID 1097); details: small-molecule microarray, higher = more signal;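 also: probe is a biotinylated anti-EGFR antibody binding compounds printed on slides; score combines fluorescence near 667 nm and signal to noise of each spot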
# Chain of Neurogenic locus notch homolog protein 3 (Homo sapiens) (Q9UM47 whole entry, looked up): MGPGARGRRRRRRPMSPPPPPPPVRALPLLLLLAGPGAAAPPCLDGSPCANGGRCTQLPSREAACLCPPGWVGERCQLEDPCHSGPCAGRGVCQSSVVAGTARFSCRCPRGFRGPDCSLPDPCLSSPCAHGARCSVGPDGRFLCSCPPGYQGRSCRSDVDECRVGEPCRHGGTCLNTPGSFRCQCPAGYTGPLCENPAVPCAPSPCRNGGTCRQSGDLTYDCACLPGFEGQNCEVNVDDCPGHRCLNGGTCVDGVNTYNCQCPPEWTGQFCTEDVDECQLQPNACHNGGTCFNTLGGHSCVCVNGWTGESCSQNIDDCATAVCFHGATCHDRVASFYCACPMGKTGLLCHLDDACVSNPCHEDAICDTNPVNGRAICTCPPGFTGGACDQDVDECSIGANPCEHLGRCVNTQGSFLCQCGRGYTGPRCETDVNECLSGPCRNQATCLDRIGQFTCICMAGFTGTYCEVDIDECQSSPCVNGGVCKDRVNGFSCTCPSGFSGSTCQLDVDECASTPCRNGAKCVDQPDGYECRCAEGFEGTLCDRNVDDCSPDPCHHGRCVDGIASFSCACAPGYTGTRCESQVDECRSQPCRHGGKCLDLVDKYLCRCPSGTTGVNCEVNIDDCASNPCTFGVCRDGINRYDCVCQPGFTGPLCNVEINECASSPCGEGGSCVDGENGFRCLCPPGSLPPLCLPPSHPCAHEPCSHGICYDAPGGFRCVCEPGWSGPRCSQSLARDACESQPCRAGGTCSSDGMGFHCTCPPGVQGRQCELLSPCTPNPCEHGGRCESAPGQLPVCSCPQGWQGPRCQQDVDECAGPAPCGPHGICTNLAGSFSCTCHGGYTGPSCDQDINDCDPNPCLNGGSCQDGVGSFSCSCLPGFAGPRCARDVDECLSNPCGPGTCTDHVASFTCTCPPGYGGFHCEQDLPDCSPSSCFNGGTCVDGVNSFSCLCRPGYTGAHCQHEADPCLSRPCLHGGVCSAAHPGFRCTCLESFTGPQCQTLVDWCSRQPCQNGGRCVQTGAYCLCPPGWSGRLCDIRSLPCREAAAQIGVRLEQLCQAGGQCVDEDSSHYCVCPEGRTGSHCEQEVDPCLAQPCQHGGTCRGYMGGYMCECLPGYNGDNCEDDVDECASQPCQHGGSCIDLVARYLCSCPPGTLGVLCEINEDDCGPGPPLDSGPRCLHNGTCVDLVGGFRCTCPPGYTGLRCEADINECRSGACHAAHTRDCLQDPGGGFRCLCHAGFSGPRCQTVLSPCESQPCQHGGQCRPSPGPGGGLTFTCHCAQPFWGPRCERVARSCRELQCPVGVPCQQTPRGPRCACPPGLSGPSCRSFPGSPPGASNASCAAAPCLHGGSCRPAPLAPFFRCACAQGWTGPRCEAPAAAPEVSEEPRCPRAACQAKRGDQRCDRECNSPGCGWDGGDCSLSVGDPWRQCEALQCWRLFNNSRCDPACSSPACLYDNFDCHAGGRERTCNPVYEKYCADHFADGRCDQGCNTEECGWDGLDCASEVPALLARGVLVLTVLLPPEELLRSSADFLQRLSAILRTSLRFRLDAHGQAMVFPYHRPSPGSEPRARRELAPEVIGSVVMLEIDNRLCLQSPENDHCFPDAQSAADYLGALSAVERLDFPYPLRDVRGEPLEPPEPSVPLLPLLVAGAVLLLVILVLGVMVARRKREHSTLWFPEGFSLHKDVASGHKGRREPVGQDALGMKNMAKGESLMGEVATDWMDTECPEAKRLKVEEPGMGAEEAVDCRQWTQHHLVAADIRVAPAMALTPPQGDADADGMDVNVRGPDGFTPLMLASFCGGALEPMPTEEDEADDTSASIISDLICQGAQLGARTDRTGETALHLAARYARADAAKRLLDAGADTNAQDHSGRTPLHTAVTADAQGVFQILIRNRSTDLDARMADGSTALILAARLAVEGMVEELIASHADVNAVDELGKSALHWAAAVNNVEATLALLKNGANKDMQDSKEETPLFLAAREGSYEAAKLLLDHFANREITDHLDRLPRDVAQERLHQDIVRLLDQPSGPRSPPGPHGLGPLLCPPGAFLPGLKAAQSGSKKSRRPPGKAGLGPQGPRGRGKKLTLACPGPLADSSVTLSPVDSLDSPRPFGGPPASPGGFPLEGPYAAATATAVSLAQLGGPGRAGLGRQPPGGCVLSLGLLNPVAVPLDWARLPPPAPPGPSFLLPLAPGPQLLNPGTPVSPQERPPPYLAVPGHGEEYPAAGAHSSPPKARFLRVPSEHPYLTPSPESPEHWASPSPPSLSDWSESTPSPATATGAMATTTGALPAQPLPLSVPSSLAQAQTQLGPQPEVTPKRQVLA
# Chain of Torsin-1A-interacting protein 2 (Homo sapiens) (Q8NFQ8 whole entry, looked up): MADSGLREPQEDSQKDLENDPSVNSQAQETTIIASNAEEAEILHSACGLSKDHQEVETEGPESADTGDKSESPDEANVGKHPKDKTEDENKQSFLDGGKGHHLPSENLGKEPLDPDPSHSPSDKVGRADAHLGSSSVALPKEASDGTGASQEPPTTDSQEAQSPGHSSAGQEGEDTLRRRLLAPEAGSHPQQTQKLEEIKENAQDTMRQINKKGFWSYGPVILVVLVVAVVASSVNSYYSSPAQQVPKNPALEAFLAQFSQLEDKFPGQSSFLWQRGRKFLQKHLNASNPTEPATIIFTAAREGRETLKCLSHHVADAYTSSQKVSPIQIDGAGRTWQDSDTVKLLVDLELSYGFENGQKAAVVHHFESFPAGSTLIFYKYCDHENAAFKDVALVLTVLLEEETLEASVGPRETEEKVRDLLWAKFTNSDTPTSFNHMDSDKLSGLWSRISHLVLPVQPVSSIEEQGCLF
# Chain of Pro-neuregulin-1, membrane-bound isoform (Homo sapiens) (Q02297 whole entry, looked up, the tested form may be a part, canonical isoform): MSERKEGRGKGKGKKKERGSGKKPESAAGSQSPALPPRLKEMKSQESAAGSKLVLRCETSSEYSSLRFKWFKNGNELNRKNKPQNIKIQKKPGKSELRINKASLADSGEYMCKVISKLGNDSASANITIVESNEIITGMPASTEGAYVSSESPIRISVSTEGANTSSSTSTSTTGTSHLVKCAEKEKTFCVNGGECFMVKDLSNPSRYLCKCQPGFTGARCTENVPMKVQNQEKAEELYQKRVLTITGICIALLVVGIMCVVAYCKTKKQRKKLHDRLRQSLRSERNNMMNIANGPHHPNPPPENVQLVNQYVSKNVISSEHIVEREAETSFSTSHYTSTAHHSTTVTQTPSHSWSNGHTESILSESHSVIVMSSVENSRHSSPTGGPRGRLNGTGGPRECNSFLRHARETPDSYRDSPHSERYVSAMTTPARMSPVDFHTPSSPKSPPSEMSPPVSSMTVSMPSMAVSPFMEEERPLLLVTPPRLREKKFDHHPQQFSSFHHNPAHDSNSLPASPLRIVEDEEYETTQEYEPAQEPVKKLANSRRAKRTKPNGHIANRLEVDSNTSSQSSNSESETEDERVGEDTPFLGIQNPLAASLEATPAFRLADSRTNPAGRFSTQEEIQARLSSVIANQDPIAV
SMILES,composite z-score [1],composite z-score [2],composite z-score [3],composite z-score [4],composite z-score [5],composite z-score [6],composite z-score [7],z-score [8],composite z-score [9],composite z-score [10],composite z-score [11],z-score [12],z-score [13],z-score [14],composite z-score [15],z-score [16],composite z-score [17],composite z-score [18],composite z-score [19],composite z-score [20]
COCCCNC(=O)[C@@]1(c2ccc([N+](=O)[O-])cc2)CC(=O)N(C2CCCCC2)[C@@H]1c1ccc(CO)cc1,-1.19,-0.655,-0.248,0.174,-0.243,0.763,1.39,-0.912 (inactive),-0.604,-0.859,0.139,-0.707 (inactive),-0.591 (inactive),-0.432 (inactive),2.04,0.77 (inactive),-0.509,-0.836,-0.193,-0.421
[N-]=[N+]=Nc1ccccc1C[C@@]1(C(=O)N2CCOCC2)N=C(c2ccc(OCCCO)cc2)O[C@@H]1c1ccccc1N=[N+]=[N-],1.14,0.782,0.195,0.707,1.45,0.889,1.12,-1.36 (inactive),1.18,0.0511,1.56,-0.822 (inactive),-2.95 (inactive),1.56 (inactive),2.32,2.13 (inactive),0.369,0.8,1.09,0.0477
C=C(COC)/C(=C/C[C@H](OC(C)=O)c1ccc(OCCO)cc1)c1cnc2ccccc2c1,0.0732,0.0548,0.0001,0.765,1.41,-0.0967,0.99,0.345 (inactive),0.372,0.176,1.46,1.53 (inactive),-1.49 (inactive),1.09 (inactive),1.05,1.12 (inactive),0.0707,0.935,1.1,-0.0039
COCCOC(=O)N1C(=O)[C@@]2(c3cc(C#CCNC(N)=O)ccc31)[C@H](c1ccc(OCCO)cc1)N1[C@H](c3ccccc3)[C@H](c3ccccc3)OC(=O)[C@H]1[C@@H]2C(=O)N1CCCCCCC1,2.75,0.0698,0.128,0.209,0.315,-0.0446,-0.116,-0.271 (inactive),1.46,0.167,0.844,1.64 (inactive),0.501 (inactive),3.94 (inactive),0.789,2.27 (inactive),1.09,0.406,0.555,0.0199
Cc1ccc(S[C@]2(C(=O)O)CC(=O)N(Cc3ccccc3)[C@@H]2c2ccc(CO)cc2)cc1,0.58,0.131,-0.0853,-1.1,0.0203,-0.33,0.736,-0.579 (inactive),0.262,-0.367,0.191,-0.179 (inactive),-2.58 (inactive),0.215 (inactive),1.88,2.49 (inactive),-0.0953,-0.674,-0.0738,-0.136
C[C@]1(C(=O)NCc2ccccc2)c2ccccc2C(=O)N(Cc2cc(C(F)(F)F)cc(C(F)(F)F)c2)[C@H]1c1ccc(CO)cc1,0.158,1.05,0.168,0.149,1.04,0.196,1.23,-1.65 (inactive),0.185,-0.359,1.58,-2 (inactive),-3.22 (inactive),-2.11 (inactive),1.51,2.13 (inactive),0.339,0.583,0.655,0.18
CCN1C(C)=C(C(=O)OC)[C@@H](c2ccccc2)N2C(=O)[C@](O)(C(=O)OC)[C@@H](c3ccccc3)C(C(C)=O)=C12,-0.0393,-0.0183,-0.0621,0.391,0.991,-0.485,0.913,-1.88 (inactive),0.283,-0.262,-0.107,-3.56 (inactive),-3.03 (inactive),-2.26 (inactive),0.241,0.556 (inactive),0.0417,0.506,0.768,0.186
COc1ccc(NN2C(C(O)c3cc(OC)c(OC)c(OC)c3)C=CC3C(=O)N(C4CCCCC4)C(=O)C32)cc1 (stereo not given),0.833,-0.194,0.123,0.767,1.63,1.09,1.07,1.02 (inactive),1.51,0.0734,0.544,0.199 (inactive),0.966 (inactive),0.169 (inactive),2.87,-0.319 (inactive),0.358,0.116,1.08,0.142
COC(=O)[C@@]1(Cc2ccc(OC)cc2)[C@H]2c3cc(C(=O)N(C)C)n(CCc4ccc(OC)c(Br)c4)c3C[C@H]2CN1C(=O)c1ccccc1,1.53,0.323,0.544,1.03,1.66,1.77,1.34,-0.151 (inactive),1.95,-0.0489,1.17,0.557 (inactive),0.236 (inactive),2.82 (inactive),3.33,-0.76 (inactive),0.903,-0.54,1.01,0.674
CO[C@H]1COC(=O)[C@H](C)NC(=O)CC=C[C@@H](C)[C@H](NS(=O)(=O)c2ccc(C)cc2)COC(=O)CC=C[C@@H]1C,-0.734,1.84,-0.172,0.0871,-0.543,-0.455,-0.775,-1.27 (inactive),0.0005,-0.199,0.0763,-0.733 (inactive),-0.635 (inactive),-1.1 (inactive),-0.876,0.119 (inactive),-0.186,0.678,-0.734,-0.119
O=C(NCC(F)(F)F)[C@@H]1c2ccccc2C(=O)N(Cc2ccccc2Cl)[C@H]1c1ccc(CO)cc1,1.39,-0.338,-0.0964,-0.601,-1.37,-0.341,1.39,-1.3 (inactive),0.214,-0.47,-0.809,-0.896 (inactive),-0.243 (inactive),0.0061 (inactive),1.18,0.939 (inactive),-0.605,-1.5,-1.14,-0.0721
[N-]=[N+]=NCc1ccccc1C[C@]1(C(=O)N2CCCCC2)N=C(c2ccc(OCCCO)cc2)O[C@H]1c1ccccc1CN=[N+]=[N-],-0.0017,0.759,0.0342,0.765,0.776,1.63,1.19,-1.62 (inactive),1.29,0.142,1.55,0.551 (inactive),0.118 (inactive),8.36 (active),3.35,-0.004 (inactive),-0.0041,0.686,1.14,-0.0703
COC(=O)[C@@]1(Cc2ccccc2CN=[N+]=[N-])N=C(c2ccc(OCCCO)cc2)O[C@H]1c1ccccc1N=[N+]=[N-],0.127,-0.523,-0.0004,-0.259,0.167,1.09,1.13,1.17 (inactive),0.19,0.0826,1.42,0.763 (inactive),2.17 (inactive),36 (active),2.18,0.0738 (inactive),-0.184,0.0678,0.698,-0.0372
C=CC[C@@]12N=C(c3ccc(OCCCO)cc3)O[C@@H]1c1ccccc1CN(Cc1ccccc1)C2=O,1.36,0.845,-0.0043,0.245,0.477,0.713,1.16,-4 (inactive),0.15,-0.138,1.54,-0.127 (inactive),-3.56 (inactive),5.67 (inactive),2.86,1.1 (inactive),0.258,0.347,0.7,0.0122
O=C1O[C@@H](c2ccccc2)[C@@H](c2ccccc2)N2[C@@H](c3ccc(OCCO)cc3)[C@]3(C(=O)Nc4ccc(C#CCCO)cc43)[C@@H](C(=O)N3CCN(c4ncccn4)CC3)[C@H]12,-0.375,0.388,0.0364,0.617,0.731,1.2,1.2,0.126 (inactive),0.488,-0.171,1.54,0.772 (inactive),1.04 (inactive),3.71 (inactive),2.69,1.14 (inactive),-0.124,1.24,1.14,-0.0828
CCCCCCc1nc(-c2cc(C)c(OC)c(C)c2)cc2c1[Si](C(C)C)(C(C)C)O[C@H]2c1ccccc1,-0.315,-0.397,-0.14,-0.324,-0.209,-0.626,-1.04,0.119 (inactive),0.0223,0.0505,-0.118,0.955 (inactive),0.659 (inactive),-0.558 (inactive),-0.685,-0.54 (inactive),-0.107,-0.346,-0.496,-0.168
C=CC[C@]1(C(=O)NCC(O)CO)N=C(c2ccc(OCCCO)cc2)O[C@H]1c1ccccc1 (stereo not given in full),1.28,-0.012,-0.118,-0.843,-0.502,2.14,1.25,-1.1 (inactive),-0.0064,-0.124,0.16,-1.44 (inactive),-0.514 (inactive),-1.18 (inactive),3.57,2.05 (inactive),0.0544,-0.923,-0.898,-0.169
C=C(CCCC)C(=O)CC[C@@H](OC(C)=O)c1ccccc1OCCO,0.286,0.844,-0.177,-0.34,-0.975,-0.52,-0.37,-2.26 (inactive),-0.488,-0.0645,0.0077,-0.837 (inactive),-18.7 (active),-1.57 (inactive),-0.325,0.682 (inactive),-0.214,-0.61,-0.524,-0.232
CO[C@H]1COC(=O)[C@@H](C)NC(=O)CC=C[C@@H](C)[C@H](OC)COC(=O)CC=C[C@@H]1C,-0.691,1.95,-0.229,-0.895,-1.41,-0.615,0.479,-1.32 (inactive),-0.0849,0.0596,1.55,-1.66 (inactive),-2.03 (inactive),-1.67 (inactive),-0.619,1.25 (inactive),-0.28,1.52,0.134,-0.299
CCOC(=O)C[C@H]1[C@H](OC(=O)Cc2ccc3c(c2)OCO3)[C@@H](NC(=O)c2ccc3ccccc3c2)c2cc(OCCCO)ccc2N1C(=O)Cc1ccc(OC)cc1,-0.0089,0.237,-0.0239,0.546,0.947,0.759,0.358,-1.63 (inactive),0.533,0.0274,0.842,-2.93 (inactive),-0.366 (inactive),0.227 (inactive),1.73,1.28 (inactive),0.164,0.233,0.719,-0.0331
